Laboratory results as given in ChEMBL document CHEMBL3433997, “St. Jude Leishmania screening dataset” (2016).

Columns and labels:
Type in all cases: functional
[1] = molecular target: Solute carrier family 2, facilitated glucose transporter member 1 (Homo sapiens) (UniProt P11166); experiment: ST_JUDE_LEISH: Cytotoxicity at 2uM final concentration against transgenic Leishmania Mexicana promastigotes LmGLUT1 that are glucose transport deficient and complemented with the human glucose transporter GLUT1. Activity is measured by DNA content using SYBR green in vitro
Solute carrier family 2, facilitated glucose transporter member 1 (Homo sapiens), sequence (P11166 whole entry): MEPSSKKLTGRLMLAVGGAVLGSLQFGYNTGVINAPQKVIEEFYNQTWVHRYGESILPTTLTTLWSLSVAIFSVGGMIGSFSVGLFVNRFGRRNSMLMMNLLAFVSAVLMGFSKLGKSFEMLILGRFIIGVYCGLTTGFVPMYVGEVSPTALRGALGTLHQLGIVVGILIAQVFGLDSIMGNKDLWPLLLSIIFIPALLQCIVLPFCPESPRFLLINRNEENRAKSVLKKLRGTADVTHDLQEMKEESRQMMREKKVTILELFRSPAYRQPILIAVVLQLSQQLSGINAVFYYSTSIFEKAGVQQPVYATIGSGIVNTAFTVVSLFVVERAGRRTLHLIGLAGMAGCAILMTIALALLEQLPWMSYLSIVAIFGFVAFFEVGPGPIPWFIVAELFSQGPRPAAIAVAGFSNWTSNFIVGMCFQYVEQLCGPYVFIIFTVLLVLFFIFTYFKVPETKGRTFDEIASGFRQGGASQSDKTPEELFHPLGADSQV

[2] = molecular target: Hexose transporter 1 (Plasmodium falciparum) (UniProt O97467); experiment: ST_JUDE_LEISH: Cytotoxicity at 2uM final concentration against transgenic Leishmania Mexicana promastigotes LmPfHT that are glucose transport deficient and complemented with the Plasmodium falciparum hexose transporter. Activity is measured by DNA content using SYBR green in vitro
[3] = molecular target: Glucose transporter (Leishmania mexicana) (UniProt O61059); experiment: ST_JUDE_LEISH: Cytotoxicity at 2uM final concentration against transgenic Leishmania Mexicana promastigotes LmGT2 that are glucose transport deficient and complemented with the L. Mexicana glucose transporter 2. Activity is measured by DNA content using SYBR green in vitro

Row | SMILES | inhibition [1] | inhibition [2] | inhibition [3]
1 | CC[C@H]1CN(Cc2cccc(O)c2)CC[C@H]1CCCc1ccnc2ccc(O)cc12 | 4.31% | 4.23% | 3.98%
2 | O=c1cc(NCCCNCc2cc(C(F)(F)F)ccc2Cl)[nH]c2ccccc12 | -0.91% | 0.29% | -1.57%
3 | CCOC(=O)c1c(C)noc1Nc1ccc(OC)cc1 | 1.87% | 2.32% | 2.21%
4 | COc1cc(C(=O)N2CCN(C(C)C)CC2)ccc1CN(C)CCCCN1CCN(c2cccc(Cl)c2Cl)CC1 | 1.77% | 1.73% | 0.12%
5 | COc1ccc2nc3cc(Cl)ccc3c(Nc3ccc(Sc4ccc(Nc5c6ccc(Cl)cc6nc6ccc(OC)cc56)cc4)cc3)c2c1 | 3.47% | 4.48% | 3.6%
6 | CCCc1cc(Cc2cnc(N)nc2N)cc(OCCCCCC(=O)O)c1OC | 1.55% | 0.18% | 0.67%
7 | CSc1ccc(CN2CCC(NC(=O)c3ccc(-c4cccc(C(F)(F)F)c4)s3)CC2)cc1 | 3.18% | 0.48% | 3.3%
8 | Cc1cc(NC(=O)Nc2ccc(Oc3ccccc3)cc2)c2ccccc2n1 | 0.26% | 1.44% | -0.34%
9 | Clc1cc2c(Nc3ccc(Oc4ccccc4)cc3)ccnc2cc1-c1ccc(CNCCN2CCOCC2)o1 | -1.44% | -0.57% | -0.03%
10 | Nc1ccnc(N2CCC(CCOc3ccnc4cc(Cl)ccc34)CC2)c1 | 11.9% | 22.8% | 6.6%
11 | O=C(NCCCN1CCOCC1)c1cccc(Nc2nccc(Nc3ccc(Oc4ccccc4)cc3)n2)c1 | 2.39% | -0.18% | -0.86%
12 | O=C(/C=C/c1ccc(Cl)c(Cl)c1)NCCCCCN1CCN(C(=O)Nc2ccc(OC(F)F)cc2)CC1 | 2.15% | 1.76% | -2.1%
13 | O=[N+]([O-])c1ccccc1C=NN=c1c2c([nH]c3ccccc13)CCCC2 | 20.8% | 17.5% | 12%
14 | CCOC(=O)c1c(-c2ccccc2)nc2c(sc3ccccc32)c1O | 5.5% | 5.15% | 5.35%
15 | Cc1ccccc1Oc1ccc(Nc2ccnc(Nc3cccc(C(N)=O)c3)n2)cc1C(F)(F)F | 4.26% | 3.48% | 1.52%
16 | CC(C)[C@H](NC(=O)NC1CCC(CCN2C3CCC2CC(OC(=O)C(CO)c2ccccc2)C3)CC1)C(O)(c1ccccc1)c1ccccc1 (some centres undefined) | 3.62% | 3.92% | 1.15%
17 | O=C(Nc1cccc(CN2CCN(Cc3cccc(O)c3)CC2)c1)c1cc2ccccc2s1 | 3.62% | 3.45% | 3.74%

Row | SMILES | inhibition [1] | inhibition [2] | inhibition [3]
18 | Cc1[nH]c(C)c(-c2ccc(OCc3ccc(OC(F)(F)F)cc3)nc2)c(=O)c1Br | 8.89% | 13.8% | 3.44%
19 | CC(C)(C)C1CCC(C(=O)c2ccc3ccccc3c2O)CC1 (centres undefined) | 1.28% | -0.87% | 0.57%
20 | CN1CCN(CC(=O)Nc2ccc(-c3ccc(-c4nc5cc(C(F)(F)F)ccc5[nH]4)s3)cc2)CC1 | -0.05% | 1.22% | 1.13%
21 | COc1ccc2[nH]ccc(=NN=Cc3ccccc3F)c2c1 | 7.58% | 7.67% | 7.56%
22 | CN1CCCC(CN2CCN(Cc3cccc(-c4ccc(-c5nc6ccccc6[nH]5)s4)c3)CC2)C1 (centres undefined) | 7.08% | 6.85% | 3.05%
23 | CC(=O)N(C)c1cccc(C(=O)Nc2cccc(-c3cccc(-c4nc5cccc(C)c5[nH]4)c3)c2)c1 | 13.3% | 3.96% | 11.4%
24 | COc1ccc2nccc(N3CCN(CCNCc4ccc5c(n4)NC(=O)CS5)CC3)c2c1 | 1.43% | 0.73% | 0.44%
25 | COc1ccc(CC(Cc2ccc(OC)cc2)NCC(O)c2cccc(Cl)c2)cc1 (centres undefined) | 2.03% | 0.72% | 1.6%
26 | Nc1ncc(-c2ccccc2)cc1-c1nc2cc(Cl)c(F)cc2[nH]1 | 7.29% | 8.28% | 3.16%
27 | O=S(=O)(Nc1cc2c(cc1OCc1ccccc1)CCN(C1CCC1)CC2)c1ccc(-c2ccc(Cl)cc2)cc1 | 1.72% | 2.61% | -1.11%
28 | O=C(Nc1cccc(-c2cccc(CN3CCCC3)c2)c1)c1cccc(Cl)c1 | 2.72% | 2.72% | 4.9%
29 | Cc1cccc(CNc2nc(C)cc(N[C@@H](Cc3ccccc3)C(=O)NCCOc3ccccc3)n2)c1 | 16.6% | 15.8% | 11.4%
30 | CCOC(=O)c1nc(-c2ccc(-c3ccccc3)cc2)[nH]c1N | 3.98% | 2.89% | 2.52%
31 | N#Cc1ccc(N2CCN(Cc3ccc(-c4ccc(-c5nc6cc(F)ccc6[nH]5)s4)cc3)CC2)nc1 | 6.42% | 5.07% | 4.78%
32 | Cc1cc(NCCC(=O)NCc2cccc(F)c2)nc(NCCc2ccc(F)cc2)n1 | 5.01% | 3.24% | 3.7%
33 | CCc1cc(I)c2c(c1)C(NCCCNc1cc(=O)c3ccccc3[nH]1)CCN2 (centres undefined) | 2.28% | 4.39% | 1.86%
